{
  "source": "the supplement of paper PMC12067093",
  "about": "“Discovery and optimisation of a covalent ligand for TRIM25 and its application to targeted protein ubiquitination” (Chemical Science, 2025)",
  "note": "Targets with the largest changes are over-represented here; the source holds about 21,000 in all.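 Also: competitive chemoproteomic profiling in live THP-1 cells with an iodoacetamide desthiobiotin (IA-DTB) probe, comparing probe-labelled peptide intensities in compound-treated cells against DMSO-treated controls.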",
  "data": [
    {"compound": "CC1Cc2ccccc2N1C(=O)C1CCCN(C1)C(=O)CCl (mixture of isomers) [TRIM25 ligand 11 (diastereomer mixture)]", "assay": "probe-labelled cysteine peptide fold change vs DMSO (competition) (log2 fold change); higher = less target engagement (more negative = stronger competition)", "details": "10 µM; THP-1; incubation time: 4 h", "values": [
      {"target": "PPP1R12C_Q9BZL4_297_LLAEHGGGMDSLTHAGQRPCDLADEEVLSLLEELAR (UniProt Q9BZL4)", "sequence (Q9BZL4 whole entry, looked up)": "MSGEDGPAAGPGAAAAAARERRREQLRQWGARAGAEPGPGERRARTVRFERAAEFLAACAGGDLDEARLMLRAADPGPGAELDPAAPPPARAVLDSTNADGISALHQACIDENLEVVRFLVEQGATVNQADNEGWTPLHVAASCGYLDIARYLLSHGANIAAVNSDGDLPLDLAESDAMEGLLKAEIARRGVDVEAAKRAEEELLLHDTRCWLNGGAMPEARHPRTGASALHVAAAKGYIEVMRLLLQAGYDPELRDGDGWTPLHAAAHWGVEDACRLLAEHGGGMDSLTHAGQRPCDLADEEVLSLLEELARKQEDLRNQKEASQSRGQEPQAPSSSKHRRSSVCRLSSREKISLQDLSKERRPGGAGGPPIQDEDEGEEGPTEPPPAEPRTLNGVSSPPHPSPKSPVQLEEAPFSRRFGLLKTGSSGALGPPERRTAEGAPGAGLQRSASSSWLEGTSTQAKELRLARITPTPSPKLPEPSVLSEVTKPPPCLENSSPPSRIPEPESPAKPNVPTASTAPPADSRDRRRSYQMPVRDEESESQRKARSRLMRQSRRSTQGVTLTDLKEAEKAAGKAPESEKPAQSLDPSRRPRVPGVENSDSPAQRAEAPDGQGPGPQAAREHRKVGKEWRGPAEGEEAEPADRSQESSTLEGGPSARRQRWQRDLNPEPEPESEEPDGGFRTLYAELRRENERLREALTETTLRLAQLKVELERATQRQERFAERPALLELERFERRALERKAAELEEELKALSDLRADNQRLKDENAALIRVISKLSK", "probe-labelled cysteine peptide fold change": 0.136},
      {"target": "PHF11_Q9UIL8_135_NYHFFCAK (UniProt Q9UIL8)", "sequence (Q9UIL8 whole entry)": "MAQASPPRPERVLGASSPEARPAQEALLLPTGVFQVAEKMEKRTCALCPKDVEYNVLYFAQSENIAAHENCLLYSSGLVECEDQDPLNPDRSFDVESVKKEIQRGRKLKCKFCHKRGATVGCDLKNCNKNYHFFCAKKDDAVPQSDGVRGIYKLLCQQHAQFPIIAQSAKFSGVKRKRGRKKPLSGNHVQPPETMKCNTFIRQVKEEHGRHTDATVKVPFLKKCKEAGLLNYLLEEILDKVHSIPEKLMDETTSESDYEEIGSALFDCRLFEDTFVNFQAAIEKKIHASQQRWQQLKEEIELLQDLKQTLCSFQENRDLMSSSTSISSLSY", "probe-labelled cysteine peptide fold change": -0.0148},
      {"target": "PEPD_P12955_158_GVNTDSGSVCR (UniProt P12955)", "sequence (P12955 whole entry, looked up)": "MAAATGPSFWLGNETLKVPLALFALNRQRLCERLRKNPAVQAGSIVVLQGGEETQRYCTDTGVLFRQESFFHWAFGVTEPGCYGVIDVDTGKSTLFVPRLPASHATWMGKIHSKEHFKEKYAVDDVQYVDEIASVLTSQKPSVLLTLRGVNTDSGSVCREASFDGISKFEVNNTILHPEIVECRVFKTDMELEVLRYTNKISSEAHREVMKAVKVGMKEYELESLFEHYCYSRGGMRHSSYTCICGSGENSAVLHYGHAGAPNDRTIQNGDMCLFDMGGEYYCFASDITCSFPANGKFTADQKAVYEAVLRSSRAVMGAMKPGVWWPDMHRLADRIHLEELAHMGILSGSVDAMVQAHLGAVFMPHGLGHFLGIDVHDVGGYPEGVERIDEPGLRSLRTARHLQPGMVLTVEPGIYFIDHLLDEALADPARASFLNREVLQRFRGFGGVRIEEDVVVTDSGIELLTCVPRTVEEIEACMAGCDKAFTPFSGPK", "probe-labelled cysteine peptide fold change": 0.0721},
      {"target": "PECAM1_P16284_109_CTVIVNNK (UniProt P16284)", "probe-labelled cysteine peptide fold change": 0.126},
      {"target": "POLR1C_O15160_214_PVHDDILIAQLRPGQEIDLLMHCVK (UniProt O15160)", "sequence (O15160 whole entry, looked up)": "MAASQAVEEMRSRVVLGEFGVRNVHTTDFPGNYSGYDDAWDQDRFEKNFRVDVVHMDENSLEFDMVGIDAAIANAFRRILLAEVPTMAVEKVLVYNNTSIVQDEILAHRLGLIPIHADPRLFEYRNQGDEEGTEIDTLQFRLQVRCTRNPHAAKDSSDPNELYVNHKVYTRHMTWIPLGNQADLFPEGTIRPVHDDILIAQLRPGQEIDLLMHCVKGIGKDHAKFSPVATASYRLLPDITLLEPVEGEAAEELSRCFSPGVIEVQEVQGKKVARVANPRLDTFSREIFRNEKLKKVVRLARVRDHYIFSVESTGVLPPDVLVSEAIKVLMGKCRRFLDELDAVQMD", "probe-labelled cysteine peptide fold change": -0.00122},
      {"target": "PIK3R4_Q99570_955_EQCNAER (UniProt Q99570)", "sequence (Q99570 whole entry, looked up)": "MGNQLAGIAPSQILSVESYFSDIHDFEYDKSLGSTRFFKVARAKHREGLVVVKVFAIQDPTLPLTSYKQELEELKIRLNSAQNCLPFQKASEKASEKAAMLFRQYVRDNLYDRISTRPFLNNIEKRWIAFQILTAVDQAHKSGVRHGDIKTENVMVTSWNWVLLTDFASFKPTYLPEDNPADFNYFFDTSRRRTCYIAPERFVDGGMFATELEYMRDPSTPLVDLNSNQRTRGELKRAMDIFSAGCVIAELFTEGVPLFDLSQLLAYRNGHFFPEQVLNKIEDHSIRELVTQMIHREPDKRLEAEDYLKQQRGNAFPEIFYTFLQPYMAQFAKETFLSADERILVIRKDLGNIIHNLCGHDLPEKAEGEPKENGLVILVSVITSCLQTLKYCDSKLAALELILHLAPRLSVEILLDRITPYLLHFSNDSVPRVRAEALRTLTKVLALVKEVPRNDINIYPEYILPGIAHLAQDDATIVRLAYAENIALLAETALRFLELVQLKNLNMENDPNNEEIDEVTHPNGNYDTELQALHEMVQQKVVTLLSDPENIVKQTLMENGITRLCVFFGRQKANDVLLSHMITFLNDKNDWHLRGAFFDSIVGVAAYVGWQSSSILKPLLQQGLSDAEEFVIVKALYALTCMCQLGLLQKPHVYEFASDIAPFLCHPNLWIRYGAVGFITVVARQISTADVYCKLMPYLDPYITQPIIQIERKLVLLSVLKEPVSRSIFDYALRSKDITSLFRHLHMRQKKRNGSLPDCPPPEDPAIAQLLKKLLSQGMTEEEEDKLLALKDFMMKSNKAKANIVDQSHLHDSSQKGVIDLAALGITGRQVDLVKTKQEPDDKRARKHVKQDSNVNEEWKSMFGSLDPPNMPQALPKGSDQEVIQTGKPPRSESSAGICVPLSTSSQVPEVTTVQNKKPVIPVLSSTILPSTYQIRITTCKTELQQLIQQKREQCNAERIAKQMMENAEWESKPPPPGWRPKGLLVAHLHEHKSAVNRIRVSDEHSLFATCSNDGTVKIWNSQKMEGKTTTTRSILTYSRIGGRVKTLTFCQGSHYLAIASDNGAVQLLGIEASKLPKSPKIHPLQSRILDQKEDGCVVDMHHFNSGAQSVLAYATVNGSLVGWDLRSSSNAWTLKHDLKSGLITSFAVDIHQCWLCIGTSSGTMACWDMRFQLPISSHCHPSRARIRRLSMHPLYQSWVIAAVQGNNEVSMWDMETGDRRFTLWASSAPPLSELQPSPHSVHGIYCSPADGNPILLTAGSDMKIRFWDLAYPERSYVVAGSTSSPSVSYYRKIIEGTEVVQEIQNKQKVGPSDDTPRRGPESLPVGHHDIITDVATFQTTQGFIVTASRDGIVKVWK", "probe-labelled cysteine peptide fold change": -0.0631}
    ]},
    {"compound": "CC1Cc2ccccc2N1C(=O)C1CCCN(C1)C(=O)CCl (mixture of isomers) [TRIM25 ligand 11 (diastereomer mixture)]", "assay": "probe-labelled cysteine peptide fold change vs DMSO (competition) (log2 fold change); higher = less target engagement (more negative = stronger competition)", "details": "50 µM; THP-1; incubation time: 4 h", "values": [
      {"target": "PPP1R12C_Q9BZL4_297_LLAEHGGGMDSLTHAGQRPCDLADEEVLSLLEELAR (UniProt Q9BZL4)", "probe-labelled cysteine peptide fold change": -0.278},
      {"target": "PHF11_Q9UIL8_135_NYHFFCAK (UniProt Q9UIL8)", "probe-labelled cysteine peptide fold change": 0.156},
      {"target": "PEPD_P12955_158_GVNTDSGSVCR (UniProt P12955)", "probe-labelled cysteine peptide fold change": -0.0568},
      {"target": "PECAM1_P16284_109_CTVIVNNK (UniProt P16284)", "probe-labelled cysteine peptide fold change": 0.476},
      {"target": "POLR1C_O15160_214_PVHDDILIAQLRPGQEIDLLMHCVK (UniProt O15160)", "probe-labelled cysteine peptide fold change": -0.0368},
      {"target": "PIK3R4_Q99570_955_EQCNAER (UniProt Q99570)", "probe-labelled cysteine peptide fold change": -0.105}
    ]}
  ]
}
